Source: PubChem BioAssay (EPA / NIEHS)
Several values for one entry are separate records, joined by “and”; a condition that tells them apart may be missing. Equal values may be shown once. Inconclusive results are not listed. Some compounds were tested as several samples or in several runs, with calls that do not always agree. Activity calls are given as the source filed them. Rule for the calls, unless noted: active = hit-call score of the fitted dose curve at least 0.9, where 1 is the maximum; inactive = score below 0.9.

Tests used:
[1] = target: Oxysterols receptor LXR-beta (Homo sapiens) (UniProt P55055); experiment: ATG_LXRb_TRANS: Attagene TRANS-FACTORIAL HepG2 Assay for human Liver X Receptor beta (LXRb) (AID 2282981; active = hit-call score of the fitted dose curve at least 0.9, where 1 is the maximum); details: HepG2 Attagene TRANS GAL4-LXRb reporter, mRNA
Procedure, shortened: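 HepG2 cells transiently transfected with GAL4-UAS reporter units for chimeric NR-Gal4 proteins, dosed for 24 h. Reporter transcripts measured by RT-PCR and capillary electrophoresis; gain-of-signal fitting relative to DMSO.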

[2] = target: Nuclear receptor subfamily 4 group A member 2 (Homo sapiens) (UniProt P43354); experiment: ATG_NURR1_TRANS: Attagene TRANS-FACTORIAL HepG2 Assay for human Nuclear Receptor Related Protein 1 (NURR1) (AID 2282985; active = hit-call score of the fitted dose curve at least 0.9, where 1 is the maximum); details: HepG2 Attagene TRANS reporter, mRNA readout
Procedure, shortened: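 HepG2 cells transiently transfected with NURR1-Gal4 chimera and GAL4-UAS reporter units; after 24 hr compound exposure, reporter mRNA quantified by RT-PCR and capillary electrophoresis; gain of signal fitted against DMSO.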

[3] = target: Transcriptional activator Myb (Homo sapiens) (UniProt P10242); experiment: ATG_Myb_CIS: Attagene CIS-FACTORIAL HepG2 Assay for human Myeloblastosis (Myb) Proto-Oncogene Transcription Factor (AID 2282986); details: HepG2 Attagene CIS-FACTORIAL Myb reporter transcription; actives raise or lower the signal
Procedure, shortened: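 Reporter transcript levels, quantified by fluorescent RT-PCR and capillary electrophoresis, serve as the read-out. Transfected HepG2 cells carrying cis-promoter reporter units are dosed for 24 hours, and curves are fitted bidirectionally against DMSO controls.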

[4] = target: Nuclear respiratory factor 1 (Homo sapiens) (UniProt Q16656); experiment: ATG_NRF1_CIS: Attagene CIS-FACTORIAL HepG2 Assay for human Nuclear Respiratory Factor 1 (NRF1) Orphan Gene (AID 2282987); details: HepG2 NRF1 cis-element reporter, Attagene multiplex; actives raise or lower the signal
Procedure, shortened: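 Multiplexed cis-reporter assay, HepG2 cells, 24 h treatment. Total RNA → oligo(dT) RT → PCR with reporter-specific primers → 6-FAM primer extension → HpaI cut → CE. Bidirectional fit vs DMSO.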

[5] = ATG_NFI_CIS: Attagene CIS-FACTORIAL HepG2 Assay for human Nuclear Factor I (NFI) (AID 2282989); details: HepG2 cis-regulatory reporter, NFI response element transcription; actives raise or lower the signal
Procedure, shortened: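 Reporter transcription driven by endogenous transcription factors in HepG2 cells; 24 h treatment. Quantitation by labelled RT-PCR fragments on capillary electrophoresis, gain- or loss-of-signal relative to DMSO.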

[6] = target: Myc proto-oncogene protein (Homo sapiens) (UniProt P01106); experiment: ATG_Myc_CIS: Attagene CIS-FACTORIAL HepG2 Assay for human Myelocytomatosis (Myc) Proto-Oncogene Transcription Factor (AID 2282990); details: HepG2, Attagene cis-reporter transcription factor activity; actives raise or lower the signal
Procedure, shortened: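 Fluorescence intensity of reporter-specific cDNA fragments, separated by capillary electrophoresis, gives the signal. Transfected HepG2 cells carrying cis-promoter reporter constructs are incubated with compound for 24 h; DMSO serves as baseline.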

[7] = ATG_NF_kB_CIS: Attagene CIS-FACTORIAL HepG2 Assay for human Nuclear Factor Kappa B (NF-kB) (AID 2282991); details: HepG2 Attagene cis-factorial NF-kB reporter mRNA; actives raise or lower the signal
Procedure, shortened: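 Transient MRTU transfection of human HepG2 liver cells → 24 h chemical exposure → total RNA, oligo(dT) RT → PCR, 6-FAM primer extension, HpaI digest 2 h 37 C → CE fragment analysis. Bidirectional fitting, DMSO negative control.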

[8] = ATG_NRF2_ARE_CIS: Attagene CIS-FACTORIAL HepG2 Assay for human Nuclear Factor Erythroid 2 Related Factor 2 (NFR2) response to Antioxidant Response Elements (ARE) (AID 2282992); details: HepG2 Attagene ARE/NRF2 reporter, transcription factor activity; actives raise or lower the signal;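 for AC50: reporter mRNA level measured by RT-PCR and capillary electrophoresis fluorescence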
Procedure, shortened: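 Transient MRTU transfection of HepG2; 24 h compound exposure; TriZol RNA, RT with oligo(dT), PCR, 6-FAM primer extension, HpaI cut, CE. Bidirectional fit vs DMSO.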

[9] = ATG_Oct_MLP_CIS: Attagene CIS-FACTORIAL HepG2 Assay for human Octamer-Binding Transcription Factor (Oct) (AID 2282993); details: HepG2 Attagene cis-factorial Oct reporter, mRNA; actives raise or lower the signal
Procedure, shortened: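 Transfected HepG2 cells, 24 h treatment. Reporter mRNA quantified by RT-PCR–capillary electrophoresis; bidirectional fitting against DMSO.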

[10] = BSK_3C_TissueFactor: BioMAP Diversity Plus: 3C Assay for Tissue Factor Biomarker Activity (AID 2282997); details: BioMAP 3C HUVEC, tissue factor biomarker readout; actives raise or lower the signal
Procedure, shortened: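 HUVEC were treated 24 h, then surface tissue factor measured by ELISA and fitted bidirectionally against DMSO. Parallel SRB total-protein staining assessed overt cytotoxicity at the same time point.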

[11] = BSK_3C_uPAR: BioMAP Diversity Plus: 3C Assay for Urokinase-type plasminogen activator receptor (uPAR) Biomarker Activity (AID 2282998); details: BioMAP 3C HUVEC, uPAR biomarker ELISA; actives raise or lower the signal
Procedure, shortened: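 Readout: ELISA for surface uPAR. System: human umbilical vein endothelial primary cells, 24 h after chemical exposure. Analysis: bidirectional fit, DMSO baseline.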

[12] = BSK_3C_VCAM1: BioMAP Diversity Plus: 3C Assay for Vascular cell adhesion molecule 1 (VCAM1) Biomarker Activity (AID 2282999); details: BioMAP 3C HUVEC, VCAM1 ELISA, cytokine-stimulated; actives raise or lower the signal
Procedure, shortened: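 Human umbilical vein endothelial cells (3C system), biomarker read by ELISA 24 h after dosing; bidirectional fit against DMSO baseline. Cytotoxicity tracked by SRB total-protein staining in parallel cultures at biomarker time.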

[13] = BSK_4H_Eotaxin3: BioMAP Diversity Plus: 4H Assay for Eotaxin 3 Biomarker Activity (AID 2283000); details: primary human endothelial cells (HUVEC); actives raise or lower the signal
Procedure, shortened: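 Eotaxin-3 (CCL26) levels were measured by ELISA in HUVEC primary cultures 24 h post-dosing. Gain or loss of signal was fitted in both directions, with DMSO serving as baseline and negative control.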

[14] = target: Hepatocyte nuclear factor 4-alpha (Homo sapiens) (UniProt P41235); experiment: ATG_HNF4a_TRANS: Attagene TRANS-FACTORIAL HepG2 Assay for human Hepatocyte Nuclear Factor 4 alpha (HNF4a) (AID 2282982; active = hit-call score of the fitted dose curve at least 0.9, where 1 is the maximum); details: HepG2 HNF4a transactivation reporter, mRNA readout
Procedure, shortened: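 HepG2 cells transiently transfected with HNF4a-Gal4 chimera and GAL4-UAS reporter units, dosed for 24 h. Reporter mRNA measured by RT-PCR, fluorescent primer extension and capillary electrophoresis; gain-of-signal fitted relative to DMSO.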

[15] = ATG_M_06_TRANS: Attagene TRANS-FACTORIAL HepG2 Assay for M06 Transcription Factor (Internal Marker) (AID 2282983; active = hit-call score of the fitted dose curve at least 0.9, where 1 is the maximum); details: HepG2 Attagene TRANS M06 internal marker reporter
Procedure, shortened: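 HepG2 cells transiently transfected with GAL4-UAS multiple reporter units, dosed 24 h. Reporter RNA reverse-transcribed, PCR-amplified, 6-FAM-labeled, HpaI-digested and quantified by capillary electrophoresis; this internal-marker signal fitted upward relative to DMSO.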

[16] = ATG_M_32_TRANS: Attagene TRANS-FACTORIAL HepG2 Assay for M32 Transcription Factor (Internal Marker) (AID 2282984; active = hit-call score of the fitted dose curve at least 0.9, where 1 is the maximum); details: HepG2 Attagene TRANS M32 internal marker reporter
Procedure, shortened: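 HepG2 cells transiently transfected with GAL4-UAS reporter units, dosed for 24 hours. Reporter mRNA quantified by RT-PCR, 6-FAM labelling, HpaI digestion and capillary electrophoresis; internal-marker signal fitted upward relative to DMSO.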

[17] = target: Cellular tumor antigen p53 (Homo sapiens) (UniProt P04637); experiment: ATG_p53_CIS: Attagene CIS-FACTORIAL HepG2 Assay for human p53 Transcription Factor (AID 2282994); details: HepG2 p53 cis-element reporter, Attagene mRNA; actives raise or lower the signal
Procedure, shortened: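 HepG2, transient MRTU transfection (cis promoter elements, endogenous TFs); 24 h dosing; RNA isolation, RT-PCR, 6-FAM primer extension, HpaI digest, CE fluorescence; bidirectional fit vs DMSO.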

[18] = target: human Peroxisome Proliferator-activated Receptor alpha (PPARa), PPARA (gene 5465) (UniProt Q07869); experiment: ATG_PPARa_TRANS: Attagene TRANS-FACTORIAL HepG2 Assay for human Peroxisome Proliferator-activated Receptor alpha (PPARa) (AID 2283001; active = hit-call score of the fitted dose curve at least 0.9, where 1 is the maximum)
Procedure, shortened: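 HepG2 cells transiently transfected with multiplexed GAL4-UAS reporters driven by exogenous chimeric NR-Gal4 proteins; reporter mRNA measured after 24 h dosing. Read-out by RT-PCR, 6-FAM labelling, HpaI digestion and capillary electrophoresis; gain of signal versus DMSO.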

Measured: AC50

Sequence of Cellular tumor antigen p53 (Homo sapiens) (P04637 whole entry, looked up): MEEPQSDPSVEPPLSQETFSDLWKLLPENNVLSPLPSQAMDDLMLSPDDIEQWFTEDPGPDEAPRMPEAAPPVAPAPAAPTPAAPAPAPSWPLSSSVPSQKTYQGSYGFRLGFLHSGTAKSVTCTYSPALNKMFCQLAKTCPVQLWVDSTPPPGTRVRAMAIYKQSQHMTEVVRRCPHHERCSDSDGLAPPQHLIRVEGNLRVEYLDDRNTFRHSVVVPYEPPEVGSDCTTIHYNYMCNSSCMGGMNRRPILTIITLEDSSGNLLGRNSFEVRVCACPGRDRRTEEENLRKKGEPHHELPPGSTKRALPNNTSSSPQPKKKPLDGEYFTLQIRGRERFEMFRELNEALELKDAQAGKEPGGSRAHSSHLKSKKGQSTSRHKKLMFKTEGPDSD
Sequence of Oxysterols receptor LXR-beta (Homo sapiens) (P55055 whole entry, looked up, the tested form may be a part): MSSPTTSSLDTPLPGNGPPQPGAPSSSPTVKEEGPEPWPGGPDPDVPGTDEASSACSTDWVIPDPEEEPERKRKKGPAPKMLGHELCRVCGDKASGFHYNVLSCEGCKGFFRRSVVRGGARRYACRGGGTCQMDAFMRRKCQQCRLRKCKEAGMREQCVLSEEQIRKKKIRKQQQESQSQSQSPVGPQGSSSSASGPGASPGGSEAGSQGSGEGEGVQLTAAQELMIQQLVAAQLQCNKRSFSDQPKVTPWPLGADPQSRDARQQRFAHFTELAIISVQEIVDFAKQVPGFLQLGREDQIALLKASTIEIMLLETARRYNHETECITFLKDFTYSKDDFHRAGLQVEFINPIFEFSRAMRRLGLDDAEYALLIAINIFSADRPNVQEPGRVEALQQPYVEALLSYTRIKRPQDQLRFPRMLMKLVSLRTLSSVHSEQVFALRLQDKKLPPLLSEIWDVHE
Sequence of human Peroxisome Proliferator-activated Receptor alpha (PPARa), PPARA (gene 5465) (Q07869 whole entry, looked up, the tested form may be a part): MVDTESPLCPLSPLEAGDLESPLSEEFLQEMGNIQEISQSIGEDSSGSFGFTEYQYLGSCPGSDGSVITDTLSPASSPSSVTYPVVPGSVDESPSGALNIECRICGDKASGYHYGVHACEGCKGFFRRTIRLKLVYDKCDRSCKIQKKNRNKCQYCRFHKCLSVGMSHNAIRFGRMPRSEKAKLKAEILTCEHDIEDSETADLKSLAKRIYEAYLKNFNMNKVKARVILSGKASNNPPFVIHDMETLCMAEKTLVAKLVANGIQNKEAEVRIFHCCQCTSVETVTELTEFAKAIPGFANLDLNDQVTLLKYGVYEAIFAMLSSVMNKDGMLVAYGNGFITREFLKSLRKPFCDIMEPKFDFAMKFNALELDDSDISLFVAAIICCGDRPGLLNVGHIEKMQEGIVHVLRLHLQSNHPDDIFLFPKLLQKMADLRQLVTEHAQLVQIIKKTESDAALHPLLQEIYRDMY
Sequence of Myc proto-oncogene protein (Homo sapiens) (P01106 whole entry, looked up, the tested form may be a part): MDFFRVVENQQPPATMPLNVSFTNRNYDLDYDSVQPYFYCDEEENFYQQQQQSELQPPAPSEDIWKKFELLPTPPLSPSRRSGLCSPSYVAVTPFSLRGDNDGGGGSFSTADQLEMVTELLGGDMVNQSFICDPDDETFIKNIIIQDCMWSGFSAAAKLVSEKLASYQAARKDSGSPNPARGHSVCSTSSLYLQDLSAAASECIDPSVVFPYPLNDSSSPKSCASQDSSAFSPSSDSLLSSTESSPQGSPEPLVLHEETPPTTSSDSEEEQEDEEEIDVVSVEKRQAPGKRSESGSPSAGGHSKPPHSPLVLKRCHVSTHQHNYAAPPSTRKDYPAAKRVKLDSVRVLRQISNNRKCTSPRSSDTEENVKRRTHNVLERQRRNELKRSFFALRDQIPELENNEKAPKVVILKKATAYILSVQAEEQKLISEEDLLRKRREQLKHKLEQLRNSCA
Sequence of Nuclear respiratory factor 1 (Homo sapiens) (Q16656 whole entry, looked up): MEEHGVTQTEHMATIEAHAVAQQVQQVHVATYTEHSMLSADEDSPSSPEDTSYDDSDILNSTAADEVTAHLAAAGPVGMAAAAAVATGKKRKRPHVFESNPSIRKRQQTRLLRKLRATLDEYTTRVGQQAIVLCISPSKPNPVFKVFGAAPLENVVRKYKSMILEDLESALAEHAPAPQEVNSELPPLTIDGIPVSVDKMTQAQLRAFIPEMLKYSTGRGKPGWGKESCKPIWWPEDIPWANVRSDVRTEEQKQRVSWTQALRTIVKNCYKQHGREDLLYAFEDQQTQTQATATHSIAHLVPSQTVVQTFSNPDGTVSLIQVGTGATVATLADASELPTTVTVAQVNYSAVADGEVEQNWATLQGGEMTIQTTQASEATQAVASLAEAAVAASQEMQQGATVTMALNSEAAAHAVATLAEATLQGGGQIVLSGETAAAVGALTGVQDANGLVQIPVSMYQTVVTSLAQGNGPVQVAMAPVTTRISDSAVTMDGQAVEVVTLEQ
Sequence of Transcriptional activator Myb (Homo sapiens) (P10242 whole entry, looked up): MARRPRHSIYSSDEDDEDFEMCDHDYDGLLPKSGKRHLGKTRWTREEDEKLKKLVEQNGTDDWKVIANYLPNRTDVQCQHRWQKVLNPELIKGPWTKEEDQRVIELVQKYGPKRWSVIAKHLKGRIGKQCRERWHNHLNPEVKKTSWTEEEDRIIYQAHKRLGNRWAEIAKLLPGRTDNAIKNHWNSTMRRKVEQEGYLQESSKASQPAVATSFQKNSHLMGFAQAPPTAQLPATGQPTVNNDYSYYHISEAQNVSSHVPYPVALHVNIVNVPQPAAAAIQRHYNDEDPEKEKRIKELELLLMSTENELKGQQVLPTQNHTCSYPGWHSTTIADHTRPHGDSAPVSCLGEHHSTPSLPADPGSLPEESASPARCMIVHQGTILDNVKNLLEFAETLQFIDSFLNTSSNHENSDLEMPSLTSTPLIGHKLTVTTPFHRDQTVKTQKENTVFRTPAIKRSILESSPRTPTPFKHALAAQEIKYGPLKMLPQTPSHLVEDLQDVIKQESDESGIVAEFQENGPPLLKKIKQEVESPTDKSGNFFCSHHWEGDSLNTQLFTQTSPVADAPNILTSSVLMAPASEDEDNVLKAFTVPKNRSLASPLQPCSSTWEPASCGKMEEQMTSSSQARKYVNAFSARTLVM
Sequence of Hepatocyte nuclear factor 4-alpha (Homo sapiens) (P41235 whole entry, looked up, the tested form may be a part): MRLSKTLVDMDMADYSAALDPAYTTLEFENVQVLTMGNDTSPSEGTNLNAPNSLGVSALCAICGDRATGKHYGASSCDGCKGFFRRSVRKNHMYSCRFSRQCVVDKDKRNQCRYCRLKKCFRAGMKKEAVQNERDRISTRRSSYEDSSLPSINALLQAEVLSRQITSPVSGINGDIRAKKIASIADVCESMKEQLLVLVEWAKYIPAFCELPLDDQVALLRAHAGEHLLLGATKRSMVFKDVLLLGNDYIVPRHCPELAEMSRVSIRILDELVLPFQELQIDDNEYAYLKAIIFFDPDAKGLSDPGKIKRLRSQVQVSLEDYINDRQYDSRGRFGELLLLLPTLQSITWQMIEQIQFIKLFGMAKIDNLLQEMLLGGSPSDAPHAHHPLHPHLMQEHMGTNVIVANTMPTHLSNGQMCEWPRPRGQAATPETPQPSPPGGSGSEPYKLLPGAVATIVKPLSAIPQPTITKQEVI
Sequence of Nuclear receptor subfamily 4 group A member 2 (Homo sapiens) (P43354 whole entry, looked up, the tested form may be a part): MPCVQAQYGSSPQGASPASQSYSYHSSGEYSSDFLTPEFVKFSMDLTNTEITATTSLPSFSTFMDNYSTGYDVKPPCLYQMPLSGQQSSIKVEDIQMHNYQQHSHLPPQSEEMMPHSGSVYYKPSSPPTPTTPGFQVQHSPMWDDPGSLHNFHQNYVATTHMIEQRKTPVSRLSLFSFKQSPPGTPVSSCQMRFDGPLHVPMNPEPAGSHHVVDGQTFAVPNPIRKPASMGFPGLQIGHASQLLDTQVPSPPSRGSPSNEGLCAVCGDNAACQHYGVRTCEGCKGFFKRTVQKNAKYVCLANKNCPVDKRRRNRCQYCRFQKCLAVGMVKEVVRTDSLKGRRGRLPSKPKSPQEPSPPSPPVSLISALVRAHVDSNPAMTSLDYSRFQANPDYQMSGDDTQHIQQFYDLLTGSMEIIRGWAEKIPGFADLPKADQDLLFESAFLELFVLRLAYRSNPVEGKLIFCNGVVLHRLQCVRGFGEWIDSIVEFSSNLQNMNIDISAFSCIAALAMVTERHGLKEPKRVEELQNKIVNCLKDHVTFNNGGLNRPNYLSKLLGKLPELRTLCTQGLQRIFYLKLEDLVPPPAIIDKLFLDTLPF

CCCCCCCCCCCCCCC
not listed: [14] | [15] | [16] | [17] | [18]
inactive: all other assays above

FC(F)(F)N1C(F)(F)C(F)(F)OC(F)(F)C1(F)F
not listed: [1] | [8] | [10] | [11] | [12] | [13]
inactive: all other assays above

O=C(NO)c1ccccc1
inactive: [15] | [16] | [2] | [3] | [4] | [5] | [6] | [8] | [9] | [10] | [11] | [12] | [13]
active: [2] 57.6 µM and 40.3 µM and 58 µM | [7] 22 µM [middle of 4 runs] | [8] 16.2 µM and 18.5 µM | [17] 35.3 µM [middle of 4 runs]

C=CC(=O)OCC(CO)(COCC(COC(=O)C=C)(COC(=O)C=C)COC(=O)C=C)COC(=O)C=C
active: [3] 7.52 µM | [4] 14.9 µM | [7] 817 nM | [9] 2.89 µM | [17] 2.86 µM
inactive: [14] | [16] | [5] | [8] | [18]

Cc1ccc2ccc3ccc(C)cc3c2c1
inactive: [14] | [15] | [2] | [3] | [4] | [5] | [7] | [9] | [17] | [18]

CCCCC(CC)C(=O)OCCOCCOCCOCCOC(=O)C(CC)CCCC (centres undefined)
active: [8] 100 µM
not listed: [1] | [13] | [14] | [17]
inactive: all other assays above

COC(=O)C(F)(F)C(F)(F)C(F)(F)F
not listed: [10] | [11] | [12] | [13] | [14]
inactive: all other assays above

Cc1ccc(C(=O)c2ccccc2)cc1
active: [10] 11.3 µM | [12] 26.3 µM | [13] 28.4 µM
not listed: [1] | [8] | [15] | [18]
inactive: all other assays above

Cc1cncc(C)c1
inactive: [14] | [3] | [4] | [5] | [7] | [8] | [9] | [17] | [18]

O=C(F)C(F)(F)C(F)(F)C(F)(F)C(=O)F
not listed: [1] | [10] | [11] | [12] | [13]
inactive: all other assays above

CC(C)(O)C(=O)c1ccccc1
inactive: [1] | [16] | [2] | [3] | [4] | [5] | [7] | [9] | [17] | [18]

OCC(F)(F)C(F)(F)C(F)(F)C(F)(F)C(F)(F)C(F)(F)C(F)(F)C(F)(F)C(F)(F)C(F)(F)C(F)(F)F
active: [8] 55.4 µM
not listed: [1] | [2] | [13] | [14]
inactive: all other assays above

CCOC=O
inactive: [14] | [3] | [4] | [5] | [6] | [7] | [8] | [9] | [17] | [18]

O=C(O)CCC(F)(F)C(F)(F)C(F)(F)C(F)(F)C(F)(F)C(F)(F)F
active: [8] 68.4 µM
not listed: [13] | [14] | [15]
inactive: all other assays above
